Test results as given in PubChem BioAssay (EPA / NIEHS).
A structure can be active in one record and inactive in another. Calls of active or inactive are those of the source. The calls were made as follows: active = hit-call score of the fitted dose curve at least 0.9, where 1 is the maximum; inactive = score below 0.9.

How the values were obtained:
[1] = read-out: TIMP metallopeptidase inhibitor 1 (TIMP1), TIMP1 (gene 7076); assay: BSK_MyoF_TIMP1: BioMAP Diversity Plus: MyoF Assay for TIMP metallopeptidase inhibitor 1 (TIMP1) Biomarker Activity (AID 2284269); conditions: primary human lung fibroblasts
Procedure, shortened: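 Primary human lung fibroblasts, MyoF multiplex system; chemical exposure 24 h; TIMP-1 by ELISA; positive fitting direction vs DMSO control.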

[2] = read-out: Matrix Metallopeptidase 1 (MMP1), MMP1 (gene 4312); assay: BSK_BF4T_MMP1: BioMAP Diversity Plus: BF4T Assay for Matrix Metallopeptidase 1 (MMP1) Biomarker Activity (AID 2284270); conditions: primary human bronchial epithelial cells with fibroblasts
Procedure, shortened: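 Co-culture of human bronchial epithelial cells and dermal fibroblasts; MMP-1 levels measured by ELISA 24 hours after chemical dosing, relative to DMSO. Cytotoxicity checked in parallel cultures by SRB total-protein staining.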

[3] = read-out: Matrix Metallopeptidase 3 (MMP3), MMP3 (gene 4314); assay: BSK_BF4T_MMP3: BioMAP Diversity Plus: BF4T Assay for Matrix Metallopeptidase 3 (MMP3) Biomarker Activity (AID 2284271); conditions: primary human bronchial epithelial cells with fibroblasts
Procedure, shortened: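 Co-culture of human bronchial epithelial cells and dermal fibroblasts dosed 24 h; MMP-3 measured by ELISA, positive-direction fit versus DMSO. Cytotoxicity tracked by SRB total-protein staining (560 nm) in parallel cultures.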

[4] = read-out: Tissue plasminogen activator (tPA), PLAT (gene 5327); assay: BSK_BF4T_tPA: BioMAP Diversity Plus: BF4T Assay for Tissue plasminogen activator (tPA) Biomarker Activity (AID 2284272); conditions: primary human bronchial epithelial cells with fibroblasts
Procedure, shortened: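 tPA level quantified by ELISA at 24 h post-treatment in bronchial epithelial/dermal fibroblast co-cultures, gain of signal scored against DMSO baseline. Parallel cultures stained with 0.1% SRB (560 nm) to flag overt cytotoxicity.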

[5] = read-out: Plasminogen Activator Inhibitor-1 (PAI1), SERPINE1 (gene 5054); assay: BSK_BF4T_PAI1: BioMAP Diversity Plus: BF4T Assay for Plasminogen Activator Inhibitor-1 (PAI1) Biomarker Activity (AID 2284273); conditions: primary human bronchial epithelial cells with fibroblasts
Procedure, shortened: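 Co-culture of human bronchial epithelial cells and dermal fibroblasts exposed to compound for 24 h. PAI-1 measured by ELISA; activity fitted in positive direction versus DMSO. Parallel SRB staining assessed overt cytotoxicity.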

[6] = BSK_BF4T_SRB: Viability Assessment in the BioMAP Diversity Plus: BF4T Assay (AID 2284274); conditions: primary human bronchial epithelial cells with fibroblasts
Procedure, shortened: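 Co-culture of human bronchial epithelial cells and dermal fibroblasts (BioMAP BF4T) exposed 24 h. Total protein by sulforhodamine B staining (0.1% SRB after 10% TCA fixation, 560 nm) in parallel cultures; fitted vs DMSO.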

[7] = read-out: urokinase Plasminogen Activator (uPA), PLAU (gene 5328); assay: BSK_BF4T_uPA: BioMAP Diversity Plus: BF4T Assay for urokinase Plasminogen Activator (uPA) Biomarker Activity (AID 2284275); conditions: primary human bronchial epithelial cells with fibroblasts
Procedure, shortened: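 Co-culture of human bronchial epithelial cells and dermal fibroblasts; uPA quantified by ELISA 24 hours after dosing, fitted relative to DMSO. Parallel SRB total-protein staining assessed overt cytotoxicity.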

[8] = read-out: Matrix Metallopeptidase 9 (MMP9), MMP9 (gene 4318); assay: BSK_BF4T_MMP9: BioMAP Diversity Plus: BF4T Assay for Matrix Metallopeptidase 9 (MMP9) Biomarker Activity (AID 2284276); conditions: primary human bronchial epithelial cells with fibroblasts
Procedure, shortened: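 Co-culture of human bronchial epithelial cells and dermal fibroblasts dosed for 24 h; MMP-9 quantified by ELISA and fitted upward versus DMSO. Cytotoxicity monitored in parallel cultures by SRB total-protein staining at the biomarker time point.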

[9] = read-out: Interleukin-8 (IL8), CXCL8 (gene 3576); assay: BSK_IMphg_IL8: BioMAP Diversity Plus: IMphg Assay for Interleukin-8 (IL8) Biomarker Activity (AID 2284277); conditions: primary human endothelial cells with macrophages
Procedure, shortened: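 Co-culture of human venular endothelial cells and macrophages exposed to chemicals for 24 h; IL-8 quantified by ELISA and compared against the DMSO baseline, with SRB total-protein staining in parallel cultures for cytotoxicity.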

[10] = read-out: Intercellular Adhesion Molecule 1 (ICAM1), ICAM1 (gene 3383); assay: BSK_BE3C_ICAM1: BioMAP Diversity Plus: BE3C Assay for Intercellular Adhesion Molecule 1 (ICAM1) Biomarker Activity (AID 2284278); conditions: primary human bronchial epithelial cells;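 also: cell-surface ICAM-1 protein level quantified by ELISA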
Procedure, shortened: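 Primary human bronchial epithelial cells were exposed to compound for 24 h, after which cell-surface ICAM-1 was quantified by ELISA. Activity was fitted in the gain-of-signal direction against DMSO as negative control and baseline.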

[11] = read-out: Interleukin-8 (IL8), CXCL8 (gene 3576); assay: BSK_BE3C_IL8: BioMAP Diversity Plus: BE3C Assay for Interleukin-8 (IL8) Biomarker Activity (AID 2284280); conditions: primary human bronchial epithelial cells
Procedure, shortened: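 IL-8 signal gain, normalised to DMSO vehicle, was scored after a 24 h chemical exposure of primary human bronchial epithelial cells, with detection by ELISA.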

[12] = read-out: Epidermal growth factor receptor (EGFR), EGFR (gene 1956); assay: BSK_BE3C_EGFR: BioMAP Diversity Plus: BE3C Assay for Epidermal growth factor receptor (EGFR) Biomarker Activity (AID 2284281); conditions: primary human bronchial epithelial cells
Procedure, shortened: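 Compound is added to human bronchial epithelial cells, cells incubate 24 h, then EGFR is detected by ELISA. Values reflect positive-direction fitting relative to DMSO.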

[13] = read-out: Matrix Metallopeptidase 9 (MMP9), MMP9 (gene 4318); assay: BSK_BE3C_MMP9: BioMAP Diversity Plus: BE3C Assay for Matrix Metallopeptidase 9 (MMP9) Biomarker Activity (AID 2284283); conditions: primary human bronchial epithelial cells
Procedure, shortened: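 Human primary bronchial epithelial cells exposed 24 h to compound. MMP9 quantified by ELISA. SRB total-protein staining of parallel cultures assesses cytotoxicity. Positive-direction fit relative to DMSO.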

[14] = read-out: Plasminogen activator inhibitor-1 (PAI1), SERPINE1 (gene 5054); assay: BSK_CASM3C_PAI1: BioMAP Diversity Plus: CASM3C Assay for Plasminogen activator inhibitor-1 (PAI1) Biomarker Activity (AID 2284284); conditions: primary human coronary artery smooth muscle cells;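 also: PAI-1 protein level measured by ELISA 24 h after dosing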
[15] = read-out: Monocyte Chemoattractant Protein-1 (MCP1), CCL2 (gene 6347); assay: BSK_hDFCGF_MCP1: BioMAP Diversity Plus: hDFCGF Assay for Monocyte Chemoattractant Protein-1 (MCP1) Biomarker Activity (AID 2284285); conditions: primary human foreskin fibroblasts
Procedure, shortened: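 Human foreskin fibroblasts (hDFCGF system) were exposed to compound and secreted MCP-1 was measured by ELISA after 24 hours. Activity was fitted relative to DMSO. Cytotoxicity was checked by SRB total-protein staining in parallel cultures.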

[16] = read-out: Vascular cell adhesion molecule 1 (VCAM1), VCAM1 (gene 7412); assay: BSK_IMphg_VCAM1: BioMAP Diversity Plus: IMphg Assay for Vascular cell adhesion molecule 1 (VCAM1) Biomarker Activity (AID 2284286); conditions: primary human endothelial cells with macrophages
Procedure, shortened: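 Human venular endothelial cells co-cultured with macrophages; VCAM-1 quantified by ELISA 24 h after dosing, fitted in the positive direction against DMSO. Cytotoxicity was checked in parallel cultures by SRB total-protein staining (0.1% SRB after 10% TCA fixation, 560 nm).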

[17] = read-out: Intercellular Adhesion Molecule 1 (ICAM1), ICAM1 (gene 3383); assay: BSK_hDFCGF_ICAM1: BioMAP Diversity Plus: hDFCGF Assay for Intercellular Adhesion Molecule 1 (ICAM1) Biomarker Activity (AID 2284287); conditions: primary human foreskin fibroblasts
Procedure, shortened: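 Primary human foreskin fibroblasts (hDFCGF system) dosed with chemical; ICAM-1 quantified by ELISA at 24 h relative to DMSO. Parallel SRB total-protein staining to assess overt cytotoxicity.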

CD40, CD40 (gene 958) = assay: BSK_IMphg_CD40: BioMAP Diversity Plus: IMphg Assay for CD40 Biomarker Activity (AID 2284288); conditions: primary human endothelial cells with macrophages
Procedure, shortened: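 Venular endothelial cells co-cultured with macrophages (human primary), CD40 measured by ELISA 24 h after dosing. Positive-direction fit vs DMSO baseline; cytotoxicity tracked by SRB total-protein staining in parallel cultures.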

Measured: AC50

O=S(=O)(O)CCC(F)(F)C(F)(F)C(F)(F)C(F)(F)C(F)(F)C(F)(F)C(F)(F)C(F)(F)F
inactive: [1] | [2] | [3] | [4] | [5] | [6] | [7] | [8] | [9] | [10] | [11] | [12] | [13] | [14] | [15] | [16] | [17]
active: [11] 20.4 µM | [17] 22.4 µM

FC(F)(F)C(F)(F)C(F)(F)C(F)(F)C(F)(F)C(F)(F)C(F)(F)CCI
active: [11] 0.662 µM
inactive: [1] | [2] | [3] | [4] | [5] | [6] | [7] | [8] | [9] | [10] | [11] | [12] | [13] | [14] | [15] | [16] | [17]

OCC(F)(F)C(F)(F)C(F)(F)CO
inactive: [1] | [2] | [3] | [4] | [5] | [6] | [7] | [8] | [9] | [10] | [11] | [12] | [13] | [14] | [15] | [16] | [17]

CN(C(=O)C(F)(F)C(F)(F)C(F)(F)F)[Si](C)(C)C
inactive: [1] | [2] | [3] | [4] | [5] | [6] | [7] | [8] | [9] | [10] | [11] | [12] | [13] | [14] | [15] | [16] | [17] | CD40, CD40 (gene 958)

NC(=O)C(F)(F)C(F)(F)C(F)(F)F
inactive: [1] | [2] | [3] | [4] | [5] | [6] | [7] | [8] | [9] | [10] | [11] | [12] | [13] | [14] | [15] | [16] | [17]
